# Measurements taken from paper PMC5540273 (PLoS ONE, 2017).
# System: PDPK1
# Settings: concentration: 1 μM, replicates: in singlicate; n = 1
# 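Further: KINOMEscan kinase panel screen.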
row,Structure (SMILES),%Inh [%]
1,FC(F)(F)c1ccc(/C=C/c2cncnc2Nc2ccc3[nH]c(Cc4ccccc4)nc3c2)cc1 [GW709199],0
2,O=C(Nc1cccc(-c2nn3ccccc3c2-c2ccnc(Nc3cccc(F)c3)n2)c1)c1c(F)ccc(F)c1Cl [GSK357952],36
3,O=C(Nc1ccccc1F)NC1CCN(c2ccnc(Nc3ccc(F)cc3)n2)CC1 [GSK1379800],0
4,Cc1occc1-c1ncc(OC[C@@H](N)Cc2c[nH]c3ccccc23)cc1-c1ccc2[nH]nc(C)c2c1.O=C(O)C(F)(F)F [GSK682037],0
5,C[C@@H]1CC[C@@H](C(=O)Nc2ccccc2)CN1c1cc(-c2ccc3c(N)n[nH]c3c2)nc(N)n1 [GSK2286062],64
6,Cl.NC(=O)c1cccc(Nc2nccc(Nc3ccc(Oc4c(Cl)cccc4Cl)c(Cl)c3)n2)c1 [GW659009],0
7,Cc1ccc(C(=O)Nc2ccc(Nc3ccnc4cc(-c5nccs5)ccc34)cc2O)cc1.Cl [GW494702],10
8,CNC(=O)c1ccccc1Nc1nc(Nc2ccc(N3CCOCC3)cc2)ncc1Cl.Cl [GSK1576028],42
9,COc1cc(Nc2nccc(-c3c(-c4cccc(NC(=O)c5c(F)cccc5F)c4)nn4ccccc34)n2)cc(OC)c1OC [GSK323521],13
10,Nc1ncnc2c1nc(-c1ccccc1)n2-c1ccccc1 [SKF-97293],2
11,Fc1ccc(-c2ncn(C3CCNCC3)c2-c2ccnc(Oc3ccc(-c4ccccc4)cc3)n2)cc1 [SB-245391],21
12,Cl.Cl.NCC(NCc1ccc(-c2ccnc3[nH]ccc23)s1)c1ccccc1 (stereo not shown) [GSK1321565],0
13,CC(=O)N1CCN(c2ccc(Nc3nccc(-c4sc(C(C)C)nc4-c4cccc(NS(=O)(=O)c5cccc(Cl)c5)c4)n3)cn2)CC1 [GSK1660437],0
14,COc1ccc(Nc2nccc(N3CCC(NC(=O)Nc4cccc(OC)c4)C3)n2)cc1 (stereo not shown) [GSK1379742],15
15,Cl.Cl.NCC(NC(=O)c1cc(-c2ccccc2)c(-c2ccnc3[nH]ccc23)s1)c1ccccc1 (stereo not shown) [GSK1321561],20
16,O=C(Nc1n[nH]c2cc(-c3ccoc3)ccc12)C1CC1 [SB-738481],0
17,Cl.c1ccc(-c2ccc3c(Nc4ccc5[nH]ccc5c4)ccnc3c2)nc1 [GW440138],0
18,COc1cc(Nc2nccc(-c3c(-c4cccc(NC(=O)c5c(F)cccc5F)c4)nn4ncccc34)n2)cc(OC)c1OC [GSK327238],16
19,CCCCc1nn2ncccc2c1-c1ccnc(Nc2ccc(N3CCN(C)CC3)cc2)n1 [GW684941],0

row,Structure (SMILES),%Inh [%]
1,Nc1ncc(-c2ccc3nccc(-c4ccncc4)c3c2)cc1S(=O)(=O)N1CCOCC1 [GSK1627798],0
2,Cc1ccc(S(=O)(=O)Nc2ccc(Nc3nccc(Nc4cccc5[nH]ncc45)n3)cc2)cc1 [GSK581271],0
3,COc1ccc(Nc2nccc(NCCNC(=O)c3cc4ccccc4s3)n2)cc1 [GSK1379896],8
4,NCCCC(NC(=O)c1cc(Br)c(-c2ccnc3[nH]ccc23)s1)c1ccccc1.O=C(O)C(F)(F)F.O=C(O)C(F)(F)F (stereo not shown) [GSK1287544],14
5,CC(C)c1nc(-c2cccc(NS(=O)(=O)c3c(F)cccc3F)c2F)c(-c2ccnc(Nc3ccc(N4CCOCC4)nc3)n2)s1 [GSK2008607],0
6,O=C(NC1CCN(c2ccnc(Nc3ccc(F)cc3)n2)C1)c1cc2ccccc2s1 (stereo not shown) [GSK1379716],0
7,Nc1ncc(-c2cccnc2)c2scc(-c3ccc4c(c3)CCN4C(=O)Cc3ccccc3)c12 [GSK683281],21
8,CC(C)(C)c1ccc2nccc(Nc3cccc(O)c3)c2c1 [GW856795],96.3
9,COc1cccc(C2=C(Nc3ccc(Cl)c(C(=O)O)c3)C(=O)NC2=O)c1 [SB-390769],0
10,Cc1ccc(F)c(C(=O)Nc2cccc(-c3nn4ccccc4c3-c3ccnc(Nc4cccc(F)c4)n3)c2)c1F [GSK361061],11
11,O=C(Nc1n[nH]c2nc(-c3ccc(O)cc3)ccc12)C1CC1 [SB-710363],5
12,c1ccc(-c2n[nH]cc2Nc2ccnc3ccccc23)nc1 [GW694077],0
13,CCn1c(-c2nonc2N)nc2c(C#CC(C)(C)O)ncc(OCCCCN)c21.O=C(O)C(F)(F)F.O=C(O)C(F)(F)F [GSK507274],0
14,O=C(Nc1cccc(-c2nn3ccccc3c2-c2ccnc(Nc3cccc(C(F)(F)F)c3)n2)c1)c1c(F)cccc1F [GSK292658],0
15,Nc1n[nH]c2cnc(-c3ccccc3)cc12 [SB-642124],0
16,CN(c1ccc(NC(=O)Nc2cc(C(F)(F)F)ccc2F)cc1)c1ccnc(Nc2ccc(S(N)(=O)=O)cc2)n1 [GW809893],35
17,Clc1ccc(-c2nn3ncccc3c2-c2ccnc(Nc3ccc4c(c3)OCCO4)n2)cc1 [GW829116],0
18,Cn1cc(-c2[nH]c3cc(NC(=O)[C@H](N)C4CCCCC4)cc4c3c2C=NNC4=O)cn1,75
